Z-score data for 14 compounds are collected here from PubChem BioAssay.

Activity calls are given as the source filed them.

A short description of assay [1]: compound effects on lung adenocarcinoma cell viability – A549, calcein-AM fluorescence, 48 h, basal, profiling panel (AID 1162). The settings on record: higher = more signal.
Assay [2] can be described thus: compound effects on differentiated 3T3-L1 adipocyte viability – cell-based, 3T3-L1 adipocytes, calcein-AM fluorescence, 48 h, basal, profiling panel (AID 1163). The note with it: 3T3-L1 adipocytes viability, higher = more signal.
Assay [3] can be described thus: compound effects on hepatocellular carcinoma cell viability – HepG2, calcein-AM fluorescence, 48 h, basal, profiling panel (AID 1164). The note with it: higher = more signal.
The nature of assay [4]: compound effects on multiple myeloma cell viability – MM1S, calcein-AM fluorescence, 48 h, basal, profiling panel (AID 1165).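 Further: viability of MM1S multiple myeloma cells under basal unstimulated conditions.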 The note with it: higher = more signal.
The nature of assay [5]: calcein-AM signal in unstimulated myeloma cells – cell-based, calcein-AM fluorescence, 48 h, PK04 Diversity Set, profiling panel (AID 1166).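 Further: cells grown under basal conditions without added stimulus.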 The note with it: RPMI8226 myeloma viability, higher = more signal.
Assay [6] can be described thus: JC-1 mitochondrial signal, unstimulated HepG2 cells – cell-based, JC-1 fluorescence, 24 h, 100 nL compound, profiling panel (AID 1167). The note with it: HepG2 mitochondrial potential, higher = more signal.
Assay [7] in a line: JC-1 mitochondrial signal, unstimulated adipocytes – cell-based, JC-1 fluorescence, 3T3-L1 adipocytes, 24 h, 100 nL compound, profiling panel (AID 1168). The settings on record: JC-1 mitochondrial fluorescence, higher = more signal, called active from +8 up or from −8 down.
Assay [8] in a line: JC-1 mitochondrial signal, unstimulated myeloma cells – cell-based, JC-1 fluorescence, RPMI8226, 24 h, 100 nL compound, profiling panel (AID 1169). The settings on record: JC-1 mitochondrial potential fluorescence, higher = more signal.
A short description of assay [9]: JC-1 mitochondrial signal, unstimulated MM1S myeloma – cell-based, JC-1 fluorescence, 24 h, 100 nL compound, profiling panel (AID 1170). The settings on record: MM1S mitochondrial potential, higher = more signal.
A short description of assay [10]: resazurin metabolic signal in A549 cells – cell-based, resazurin fluorescence, 24 h, PK04 Diversity Set, profiling panel (AID 1171). The note with it: A549 viability, higher = more signal, called active from +8 up or from −8 down.
Further: test concentration not given here.

As to `CC(C)=NOC(C)CN1CCCc2nc(C)c(C)cc21` (stereo not given), the z-score in [1] was 0.755; in [2], -0.588; in assay [3], 0.272; in [4] it was -0.237; in assay [5] it was 0.0977; in assay [6] it was 0.0197. In addition, the z-score in assay [7] was -0.24 (inactive); in assay [8] it was -0.416; in assay [9], 0.226; in [10], -0.373 (inactive).

Consider `COC(=O)[C@H](C)NC(=O)CCC1CC(OC(=O)NCc2cccc3ccccc23)CC2(CCCC(COC(=O)NCCCN3CCCC3=O)O2)O1` (stereo not given in full), for which the z-score in assay [1] was 0.278; in [2] it was -0.172; in [3] it was 0.488; in assay [4], 0.145; in assay [5], -0.0813; in assay [6] it was 0.24. Besides, the z-score is 0.338 (inactive) in [7], -0.344 in [8], -0.394 in assay [9] and 0.44 (inactive) in assay [10].

As to `COc1ccc(O[C@H]2C=C[C@@H](c3ccccc3)O[C@@H]2CON=C2c3cc(OC)ccc3O[C@H](c3cccc(OC)c3)[C@H]2O)cc1`, the z-score in [1] is 0.344; in [2], -1.17; in [3], 0.189; in assay [4] it was -0.0952; in assay [5] it was -1.04; in [6] it was 0.422. For the same compound, the z-score in assay [7] was -2.37 (inactive); in assay [8], -0.326; in [9], -0.0381; in assay [10], -0.142 (inactive).

With `C#CCCCON=C1C[C@@H](O)[C@@H](O)[C@@H]2[C@@H]3C(=O)N([C@@H](C)c4ccccc4)C(=O)[C@@H]3CC[C@@H]12`, the z-score in assay [1] is 0.241; in assay [2] it was -0.532; in assay [3] it was -0.47; in [4] it was -0.597; in assay [5] it was -0.337; in assay [6], -0.998. The z-score in assay [7] was -0.377 (inactive); in [8] it was 0.462; in [9], -0.968; in assay [10], -0.378 (inactive).

Regarding `CCCC[C@H]1CN2[C@@H](CC[C@@H](C)[C@@H]2c2ccc(Br)cc2)C(=O)O1`, the z-score is 0.214 in [1]; 0.544 in [2]; -0.189 in assay [3]; -0.256 in [4]; -0.238 in assay [5]; 0.13 in [6]. The z-score in [7] was -0.206 (inactive); in assay [8], -0.221; in [9] it was 0.94; in assay [10] it was 0.8 (inactive).

On to `CON=C(C)CCC(=O)OC[C@H]1O[C@H](C#Cc2ccccc2)C=C[C@@H]1Oc1ccc(C)cc1`, for which the z-score was -0.631 in assay [1]; 0.0995 in [2]; -3.1 in assay [3]; -2.99 in assay [4]; -3.96 in assay [5]; -0.712 in assay [6]. In addition, the z-score in assay [7] was -0.73 (inactive); in assay [8] it was -0.5; in assay [9] it was -0.373; in assay [10] it was 0.216 (inactive).

Consider `C[C@@H]1CC[C@H]2C(=O)N3[C@@H](CC[C@@H](C)[C@@H]3c3ccc(Br)cc3)C(=O)N2[C@H]1c1ccc(Br)cc1`, for which the z-score in assay [1] was -0.569; in [2], -0.42; in [3], -0.0355; in assay [4] it was -2.69; in assay [5] it was -2.57; in assay [6], 1.65. In addition, the z-score in assay [7] is -0.76 (inactive); in [8], -0.22; in assay [9], 1.41; in [10] it was 0.632 (inactive).

On to `CCOC(=O)[C@H](Cc1ccccc1)NC(=O)CCC1CC(OC(=O)NCc2cccc3ccccc23)CC2(CCCC(COC(=O)NCCc3ccccc3OC)O2)O1` (stereo not given in full), for which the z-score in assay [1] was -0.111; in assay [2] it was -0.211; in assay [3], -0.521; in [4] it was -0.123; in assay [5] it was -1.39; in assay [6] it was 0.527. The z-score in assay [7] is -0.177 (inactive); in assay [8], -0.0487; in assay [9], -0.193; in assay [10], 0.737 (inactive).

With `C[C@@H](c1ccccc1)N1C(=O)[C@H]2[C@H]3[C@H](O)[C@H](O)CC(=NOC[C@@H](O)COCc4ccco4)[C@H]3CC[C@H]2C1=O`, the z-score was -0.428 in [1]; 0.565 in [2]; -0.187 in [3]; 0.352 in assay [4]; -1.83 in assay [5]; -0.137 in assay [6]. The z-score in assay [7] was -0.387 (inactive); in [8] it was -0.84; in assay [9], -0.0829; in assay [10], -0.268 (inactive).

As for `O=C1C=C[C@@H](O)[C@@H]2[C@@H]3C(=O)N(C4CCCCC4)C(=O)[C@@H]3CC[C@@H]12`, the z-score was -0.0763 in assay [1]; 0.351 in assay [2]; -0.602 in assay [3]; -1.88 in [4]; -2.19 in assay [5]; 1.23 in assay [6]. For the same compound, the z-score in assay [7] was -0.58 (inactive); in [8], -0.733; in assay [9], -1.54; in [10], 0.269 (inactive).

As for `CO[C@@H](C1CCCCC1)[C@@H](C)[C@H](OCc1cccc(Br)c1)[C@@H](C)CO`, the z-score in assay [1] was -2.34; in [2] it was -0.348; in assay [3] it was -2.22; in assay [4], -3.02; in assay [5] it was -4.04; in assay [6], -4.59. The z-score in assay [7] was 0.408 (inactive); in assay [8] it was -1.11; in [9] it was -0.184; in assay [10], -1.21 (inactive).

As for `O=C1C=C[C@@H](O)[C@@H]2[C@@H]3C(=O)N(c4cccc(Oc5ccccc5)c4)C(=O)[C@@H]3CC[C@@H]12`, the z-score in [1] is -0.496; in [2] it was 1.38; in assay [3], 0.0765; in [4] it was -1.03; in [5], -2.47; in [6], 0.111. For the same compound, the z-score was 0.717 (inactive) in assay [7], -0.618 in assay [8], -0.72 in assay [9] and -0.869 (inactive) in assay [10].

With `C[C@H]1CC[C@@H](C(=O)O)N[C@@H]1c1ccc(C#Cc2ccccc2)cc1`, the z-score is -2.1 in assay [1]; 0.196 in assay [2]; -2.28 in [3]; -3.57 in assay [4]; -3.49 in assay [5]; -3.46 in assay [6]. Moreover, the z-score is -0.272 (inactive) in [7], -0.92 in assay [8], -1.59 in assay [9] and -0.522 (inactive) in [10].

For the compound `CO[C@H]1COC(=O)[C@H](C)COC(=O)[C@@H](OCc2ccccc2)C=C[C@@H]1C`, the z-score in assay [1] is 0.644; in assay [2], 0.0582; in assay [3], 0.392; in assay [4], 0.493; in assay [5] it was -0.584; in assay [6], 0.919. Moreover, the z-score in assay [7] is 0.308 (inactive); in [8], -0.177; in [9], 1.26; in assay [10], -0.0266 (inactive).
